# According to PMC7862700, “An all-to-all approach to the identification of sequence-specific readers for epigenetic DNA modifications on cytosine”:
# Experiments:
# Test in all cases: DAPPL (digital affinity profiling via proximity ligation, sequencing); 10 mM Tris-HCl pH 7.5, 50 mM NaCl, 1 mM DTT, 4% glycerol, room temperature, 30 min; GST-TFs on glutathione beads, 16-mer random dsDNA library, 0.1% formaldehyde crosslink after washing; high values mean tight binding
# FLI1 = biological target: T1, FLI1 (Homo sapiens, UniProt Q01543 1-452); details: protein: recombinant; tags: N-terminal GST; dsDNA, one strand shown
# T1 sequence: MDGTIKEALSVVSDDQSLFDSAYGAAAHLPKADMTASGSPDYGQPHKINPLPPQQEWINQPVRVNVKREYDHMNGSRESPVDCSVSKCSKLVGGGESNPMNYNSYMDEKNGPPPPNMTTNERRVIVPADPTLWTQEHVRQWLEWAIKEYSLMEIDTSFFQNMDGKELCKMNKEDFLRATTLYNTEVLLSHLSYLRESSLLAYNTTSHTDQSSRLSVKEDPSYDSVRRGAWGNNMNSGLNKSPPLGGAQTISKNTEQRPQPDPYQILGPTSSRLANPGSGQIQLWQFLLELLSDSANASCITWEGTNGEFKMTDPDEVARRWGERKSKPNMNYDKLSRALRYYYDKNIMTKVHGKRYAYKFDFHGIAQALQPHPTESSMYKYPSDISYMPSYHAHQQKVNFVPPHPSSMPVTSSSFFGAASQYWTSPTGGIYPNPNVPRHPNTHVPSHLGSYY
# Outline: (§1)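 After expression in yeast as GST fusions, human transcription factors were bound to glutathione beads, DNA-barcoded and mixed with a tag-only sample. The pools were incubated with 200 nmole of a 16-mer random double-stranded DNA library in Tris/NaCl/DTT/glycerol buffer (30 min, room temperature), washed and crosslinked with 0.1% formaldehyde. Proximity ligation with BsaI/T4 ligase ran for 1 h at 37 °C, before PCR amplification and sequencing on an Illumina NextSeq500. Binding signal is a hexamer's read frequency for a factor divided by its frequency for the tag-only sample.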
# ELK1 = biological target: T2, ELK1 (Homo sapiens, UniProt P19419 1-428); details: protein: recombinant; tags: N-terminal GST; dsDNA, one strand shown
# T2 sequence: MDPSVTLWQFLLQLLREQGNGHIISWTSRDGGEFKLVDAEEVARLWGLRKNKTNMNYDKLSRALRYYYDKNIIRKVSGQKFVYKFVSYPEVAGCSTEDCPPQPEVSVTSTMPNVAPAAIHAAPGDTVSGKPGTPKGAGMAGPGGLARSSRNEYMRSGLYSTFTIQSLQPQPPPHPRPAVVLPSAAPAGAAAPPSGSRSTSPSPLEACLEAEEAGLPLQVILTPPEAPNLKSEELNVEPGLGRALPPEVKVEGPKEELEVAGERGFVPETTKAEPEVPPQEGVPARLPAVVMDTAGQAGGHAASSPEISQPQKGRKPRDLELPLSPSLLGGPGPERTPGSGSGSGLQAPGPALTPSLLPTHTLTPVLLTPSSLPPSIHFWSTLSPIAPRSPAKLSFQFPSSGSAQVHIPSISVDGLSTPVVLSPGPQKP
# Outline: as §1
# GABPA = biological target: T3, GABPA (Homo sapiens, UniProt Q06546 1-454); details: protein: recombinant; tags: N-terminal GST; dsDNA, one strand shown
# T3 sequence: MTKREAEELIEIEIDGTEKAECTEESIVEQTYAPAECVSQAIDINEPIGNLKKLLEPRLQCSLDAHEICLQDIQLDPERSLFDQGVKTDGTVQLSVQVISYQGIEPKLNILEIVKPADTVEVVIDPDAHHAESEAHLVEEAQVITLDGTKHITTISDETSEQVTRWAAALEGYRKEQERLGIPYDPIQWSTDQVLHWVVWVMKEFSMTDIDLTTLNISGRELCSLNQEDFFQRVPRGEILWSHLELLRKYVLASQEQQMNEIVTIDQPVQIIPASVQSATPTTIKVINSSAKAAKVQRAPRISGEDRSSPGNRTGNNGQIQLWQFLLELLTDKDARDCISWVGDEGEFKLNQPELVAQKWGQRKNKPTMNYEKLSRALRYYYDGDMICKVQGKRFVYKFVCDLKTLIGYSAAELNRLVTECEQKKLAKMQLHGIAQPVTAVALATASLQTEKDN
# Outline: as §1
# ERG = biological target: T4, ERG (Homo sapiens, UniProt P11308 1-479); details: protein: recombinant; tags: N-terminal GST; dsDNA, one strand shown
# T4 sequence: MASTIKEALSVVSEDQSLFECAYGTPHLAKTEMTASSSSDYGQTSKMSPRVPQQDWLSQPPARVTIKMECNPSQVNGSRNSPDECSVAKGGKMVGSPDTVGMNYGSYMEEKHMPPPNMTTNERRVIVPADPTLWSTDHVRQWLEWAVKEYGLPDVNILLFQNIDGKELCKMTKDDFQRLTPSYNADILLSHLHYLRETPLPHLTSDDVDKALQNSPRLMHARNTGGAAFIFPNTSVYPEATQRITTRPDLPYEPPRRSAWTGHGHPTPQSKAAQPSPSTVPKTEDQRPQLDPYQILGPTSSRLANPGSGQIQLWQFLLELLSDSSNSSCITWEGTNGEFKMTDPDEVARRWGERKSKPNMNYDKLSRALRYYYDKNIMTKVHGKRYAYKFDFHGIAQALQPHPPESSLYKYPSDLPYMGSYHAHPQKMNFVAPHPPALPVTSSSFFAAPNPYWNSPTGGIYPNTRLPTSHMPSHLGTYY
# Outline: as §1
# ELF1 = ELF1 (Homo sapiens, UniProt P32519 1-619); details: protein: recombinant; tags: N-terminal GST; dsDNA, one strand shown
# Chain of ELF1 (P32519 whole entry): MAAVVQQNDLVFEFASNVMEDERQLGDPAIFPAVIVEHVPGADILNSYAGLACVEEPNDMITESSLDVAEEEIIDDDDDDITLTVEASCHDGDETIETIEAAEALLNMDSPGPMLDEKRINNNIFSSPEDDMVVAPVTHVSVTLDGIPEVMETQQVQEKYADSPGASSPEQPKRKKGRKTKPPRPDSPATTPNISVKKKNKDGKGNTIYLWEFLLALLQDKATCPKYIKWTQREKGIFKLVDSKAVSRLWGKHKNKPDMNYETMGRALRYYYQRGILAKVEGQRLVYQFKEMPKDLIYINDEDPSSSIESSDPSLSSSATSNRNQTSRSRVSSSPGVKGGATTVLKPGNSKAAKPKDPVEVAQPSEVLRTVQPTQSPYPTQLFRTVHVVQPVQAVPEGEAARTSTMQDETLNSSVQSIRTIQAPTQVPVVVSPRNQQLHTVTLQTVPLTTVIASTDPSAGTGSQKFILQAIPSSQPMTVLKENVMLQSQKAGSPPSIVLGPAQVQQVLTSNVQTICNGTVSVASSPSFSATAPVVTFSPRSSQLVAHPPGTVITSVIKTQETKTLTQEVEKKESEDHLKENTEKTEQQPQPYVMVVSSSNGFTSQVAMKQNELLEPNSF
# Outline: as §1
# EHF = biological target: T5, EHF (Homo sapiens, UniProt Q9NZC4 1-300); details: protein: recombinant; tags: N-terminal GST; dsDNA, one strand shown
# T5 sequence: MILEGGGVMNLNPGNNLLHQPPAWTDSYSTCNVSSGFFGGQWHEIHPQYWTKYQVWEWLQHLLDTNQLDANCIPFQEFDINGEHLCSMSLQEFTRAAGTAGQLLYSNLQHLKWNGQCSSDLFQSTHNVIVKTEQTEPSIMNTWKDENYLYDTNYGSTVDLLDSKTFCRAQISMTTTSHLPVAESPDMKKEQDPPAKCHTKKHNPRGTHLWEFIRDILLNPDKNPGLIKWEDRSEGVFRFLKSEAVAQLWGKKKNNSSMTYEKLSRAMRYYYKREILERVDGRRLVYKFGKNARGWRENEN
# Outline: as §1
# SPI1 = SPI1 (Homo sapiens, UniProt P17947 1-270); details: protein: recombinant; tags: N-terminal GST; dsDNA, one strand shown
# Outline: as §1
# SPIB = SPIB (Homo sapiens, UniProt Q01892 1-262); details: protein: recombinant; tags: N-terminal GST; dsDNA, one strand shown
# Chain of SPIB (Q01892 whole entry): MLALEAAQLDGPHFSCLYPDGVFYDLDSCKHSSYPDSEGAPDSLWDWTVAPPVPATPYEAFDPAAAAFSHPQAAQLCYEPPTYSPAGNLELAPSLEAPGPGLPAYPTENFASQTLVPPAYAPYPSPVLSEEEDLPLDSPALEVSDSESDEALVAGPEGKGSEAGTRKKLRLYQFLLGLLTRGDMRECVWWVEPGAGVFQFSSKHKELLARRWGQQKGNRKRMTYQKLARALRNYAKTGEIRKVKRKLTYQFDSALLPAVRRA
# Outline: as §1
# ELK3 = biological target: T6, ELK3 (Homo sapiens, UniProt P41970 1-407); details: protein: recombinant; tags: N-terminal GST; dsDNA, one strand shown
# T6 sequence: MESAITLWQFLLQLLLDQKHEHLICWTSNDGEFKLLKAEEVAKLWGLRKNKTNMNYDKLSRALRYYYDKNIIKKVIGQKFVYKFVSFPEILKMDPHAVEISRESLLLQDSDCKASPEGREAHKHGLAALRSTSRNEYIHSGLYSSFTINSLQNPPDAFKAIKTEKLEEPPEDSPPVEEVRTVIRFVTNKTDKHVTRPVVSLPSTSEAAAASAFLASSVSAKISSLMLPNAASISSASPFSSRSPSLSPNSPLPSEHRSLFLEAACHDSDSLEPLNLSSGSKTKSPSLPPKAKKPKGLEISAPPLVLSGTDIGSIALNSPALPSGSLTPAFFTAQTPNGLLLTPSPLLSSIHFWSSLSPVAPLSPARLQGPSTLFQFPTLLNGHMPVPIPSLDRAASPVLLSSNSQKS
# Outline: as §1
# FEV = biological target: T7, FEV (Homo sapiens, UniProt Q99581 1-238); details: protein: recombinant; tags: N-terminal GST; dsDNA, one strand shown
# T7 sequence: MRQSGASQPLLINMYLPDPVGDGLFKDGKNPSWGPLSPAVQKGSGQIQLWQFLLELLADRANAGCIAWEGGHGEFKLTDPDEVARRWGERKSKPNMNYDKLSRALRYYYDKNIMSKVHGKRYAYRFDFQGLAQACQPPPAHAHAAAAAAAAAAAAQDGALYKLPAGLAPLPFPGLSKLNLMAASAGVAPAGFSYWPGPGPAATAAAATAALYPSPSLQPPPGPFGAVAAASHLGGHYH
# Outline: as §1
# ETV5 = ETV5 (Homo sapiens, UniProt P41161 1-510); details: protein: recombinant; tags: N-terminal GST; dsDNA, one strand shown
# Chain of ETV5 (P41161 whole entry): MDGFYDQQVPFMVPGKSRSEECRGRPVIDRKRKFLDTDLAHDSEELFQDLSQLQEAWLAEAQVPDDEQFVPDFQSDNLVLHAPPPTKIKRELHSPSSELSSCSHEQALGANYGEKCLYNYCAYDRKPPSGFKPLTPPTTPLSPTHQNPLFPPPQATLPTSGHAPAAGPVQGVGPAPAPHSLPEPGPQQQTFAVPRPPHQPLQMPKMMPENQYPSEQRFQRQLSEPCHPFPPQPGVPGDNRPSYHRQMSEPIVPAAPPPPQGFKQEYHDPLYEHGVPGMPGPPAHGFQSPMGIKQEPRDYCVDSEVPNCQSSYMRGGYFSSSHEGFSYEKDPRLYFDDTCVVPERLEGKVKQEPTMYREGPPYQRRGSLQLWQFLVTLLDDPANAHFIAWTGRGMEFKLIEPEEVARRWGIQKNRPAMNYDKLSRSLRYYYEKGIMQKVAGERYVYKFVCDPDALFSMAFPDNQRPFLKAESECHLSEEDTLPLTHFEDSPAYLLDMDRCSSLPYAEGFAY
# Outline: as §1
# HSF1 = HSF1 (Homo sapiens, UniProt Q00613 1-529); details: protein: recombinant; tags: N-terminal GST; chain copies: 3; dsDNA, one strand shown
# Chain of HSF1 (Q00613 whole entry): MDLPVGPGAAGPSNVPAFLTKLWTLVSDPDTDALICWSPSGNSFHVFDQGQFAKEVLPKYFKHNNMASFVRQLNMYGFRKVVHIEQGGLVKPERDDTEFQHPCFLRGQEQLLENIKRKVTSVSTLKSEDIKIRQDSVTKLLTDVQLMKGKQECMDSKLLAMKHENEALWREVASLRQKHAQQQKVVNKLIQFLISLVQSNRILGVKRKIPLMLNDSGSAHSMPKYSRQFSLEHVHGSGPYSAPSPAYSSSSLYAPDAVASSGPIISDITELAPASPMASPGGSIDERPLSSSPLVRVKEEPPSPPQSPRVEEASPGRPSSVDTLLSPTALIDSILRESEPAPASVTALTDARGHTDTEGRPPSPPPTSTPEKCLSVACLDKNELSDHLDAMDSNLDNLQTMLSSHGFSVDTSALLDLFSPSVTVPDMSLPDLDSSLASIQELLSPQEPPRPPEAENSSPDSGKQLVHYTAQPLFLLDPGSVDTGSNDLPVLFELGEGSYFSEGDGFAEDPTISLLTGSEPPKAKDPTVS
# Outline: as §1
# SPIC = biological target: T8, SPIC (Homo sapiens, UniProt Q8N5J4 1-248); details: protein: recombinant; tags: N-terminal GST; dsDNA, one strand shown
# T8 sequence: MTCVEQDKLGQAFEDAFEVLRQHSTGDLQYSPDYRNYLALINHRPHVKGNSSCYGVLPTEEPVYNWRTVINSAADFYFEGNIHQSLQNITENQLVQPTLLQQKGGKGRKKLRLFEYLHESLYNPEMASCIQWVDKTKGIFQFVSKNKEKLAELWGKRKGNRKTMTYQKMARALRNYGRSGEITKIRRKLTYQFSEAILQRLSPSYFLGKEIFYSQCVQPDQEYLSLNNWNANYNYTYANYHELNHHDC
# Outline: as §1
# ELF4 = ELF4 (Homo sapiens, UniProt Q99607 1-663); details: protein: recombinant; tags: N-terminal GST; dsDNA, one strand shown
# Chain of ELF4 (Q99607 whole entry): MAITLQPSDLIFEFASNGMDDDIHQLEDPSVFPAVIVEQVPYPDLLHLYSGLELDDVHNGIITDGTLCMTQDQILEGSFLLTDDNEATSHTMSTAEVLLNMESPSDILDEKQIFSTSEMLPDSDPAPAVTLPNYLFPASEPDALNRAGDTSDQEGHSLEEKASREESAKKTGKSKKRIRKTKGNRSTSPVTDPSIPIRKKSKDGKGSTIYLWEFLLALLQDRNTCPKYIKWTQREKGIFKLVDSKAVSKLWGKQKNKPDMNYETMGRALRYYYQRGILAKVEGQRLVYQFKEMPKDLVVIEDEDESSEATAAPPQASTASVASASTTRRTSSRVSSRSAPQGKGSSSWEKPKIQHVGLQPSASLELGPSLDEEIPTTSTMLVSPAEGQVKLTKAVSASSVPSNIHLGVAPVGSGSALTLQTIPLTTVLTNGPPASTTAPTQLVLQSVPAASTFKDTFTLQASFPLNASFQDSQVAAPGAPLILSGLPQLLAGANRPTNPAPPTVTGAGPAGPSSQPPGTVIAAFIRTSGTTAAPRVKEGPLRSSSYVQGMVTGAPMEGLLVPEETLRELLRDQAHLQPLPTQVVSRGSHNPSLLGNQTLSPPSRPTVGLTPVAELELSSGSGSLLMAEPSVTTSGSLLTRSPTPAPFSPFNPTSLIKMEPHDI
# Outline: as §1
# ELK4 = biological target: T9, ELK4 (Homo sapiens, UniProt P28324-2 1-405); details: protein: recombinant; tags: N-terminal GST; dsDNA, one strand shown
# T9 sequence: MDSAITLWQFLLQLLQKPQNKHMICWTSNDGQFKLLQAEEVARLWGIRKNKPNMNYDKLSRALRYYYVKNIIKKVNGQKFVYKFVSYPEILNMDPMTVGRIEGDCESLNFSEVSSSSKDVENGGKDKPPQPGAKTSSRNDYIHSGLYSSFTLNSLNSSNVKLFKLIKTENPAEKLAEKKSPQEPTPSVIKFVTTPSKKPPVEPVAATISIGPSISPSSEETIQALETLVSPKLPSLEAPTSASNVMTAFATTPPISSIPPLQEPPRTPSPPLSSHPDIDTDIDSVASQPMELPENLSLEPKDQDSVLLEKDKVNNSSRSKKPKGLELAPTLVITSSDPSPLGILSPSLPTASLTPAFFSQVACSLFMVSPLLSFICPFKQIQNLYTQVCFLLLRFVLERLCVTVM
# Outline: as §1
# ETV2 = biological target: T10, ETV2 (Homo sapiens, UniProt O00321 1-342); details: protein: recombinant; tags: N-terminal GST; dsDNA, one strand shown
# T10 sequence: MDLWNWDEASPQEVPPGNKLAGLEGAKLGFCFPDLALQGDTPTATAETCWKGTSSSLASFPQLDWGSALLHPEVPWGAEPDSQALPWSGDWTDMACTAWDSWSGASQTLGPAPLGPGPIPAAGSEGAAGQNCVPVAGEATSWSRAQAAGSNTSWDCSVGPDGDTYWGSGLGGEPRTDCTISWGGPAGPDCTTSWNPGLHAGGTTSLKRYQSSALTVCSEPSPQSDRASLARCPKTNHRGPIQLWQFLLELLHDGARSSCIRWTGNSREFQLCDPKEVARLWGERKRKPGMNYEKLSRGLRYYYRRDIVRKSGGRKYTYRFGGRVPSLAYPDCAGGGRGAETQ
# Outline: as §1
# ELF3 = biological target: T11, ELF3 (Homo sapiens, UniProt P78545 1-371); details: protein: recombinant; tags: N-terminal GST; dsDNA, one strand shown
# T11 sequence: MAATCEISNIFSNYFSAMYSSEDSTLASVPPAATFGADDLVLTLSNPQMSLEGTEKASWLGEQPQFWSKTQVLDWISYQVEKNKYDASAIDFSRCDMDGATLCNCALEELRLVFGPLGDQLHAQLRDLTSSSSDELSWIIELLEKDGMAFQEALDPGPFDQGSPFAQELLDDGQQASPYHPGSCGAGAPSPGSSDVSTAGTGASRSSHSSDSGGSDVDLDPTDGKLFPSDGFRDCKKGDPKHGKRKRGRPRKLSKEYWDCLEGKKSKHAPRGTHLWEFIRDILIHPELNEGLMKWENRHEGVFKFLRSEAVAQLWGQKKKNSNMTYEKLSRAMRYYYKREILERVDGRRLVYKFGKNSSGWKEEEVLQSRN
# Outline: as §1
# ETV1 = ETV1 (Homo sapiens, UniProt P50549 1-477); details: protein: recombinant; tags: N-terminal GST; dsDNA, one strand shown
# Chain of ETV1 (P50549 whole entry): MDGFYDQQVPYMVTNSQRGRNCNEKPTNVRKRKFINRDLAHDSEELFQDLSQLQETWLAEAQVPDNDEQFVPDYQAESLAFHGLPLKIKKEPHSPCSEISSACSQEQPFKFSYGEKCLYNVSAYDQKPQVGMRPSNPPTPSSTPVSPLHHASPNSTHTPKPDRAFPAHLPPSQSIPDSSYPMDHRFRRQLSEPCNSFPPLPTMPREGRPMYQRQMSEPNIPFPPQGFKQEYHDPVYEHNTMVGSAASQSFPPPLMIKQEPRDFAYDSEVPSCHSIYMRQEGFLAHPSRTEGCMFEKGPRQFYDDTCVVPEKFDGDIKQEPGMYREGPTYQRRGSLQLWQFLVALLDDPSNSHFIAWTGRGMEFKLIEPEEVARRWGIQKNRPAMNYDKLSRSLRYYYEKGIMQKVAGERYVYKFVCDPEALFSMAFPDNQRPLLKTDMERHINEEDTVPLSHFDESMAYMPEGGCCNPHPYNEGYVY
# Outline: as §1
sequence,measurement,setting,value
GCAACT,binding signal,FLI1,"1.22 fold enrichment (6-mer frequency, TF over GST control)"
same,binding signal,ELK1,"1.19 fold enrichment (6-mer frequency, TF over GST control)"
same,binding signal,GABPA,"1.19 fold enrichment (6-mer frequency, TF over GST control)"
same,binding signal,ERG,"1.33 fold enrichment (6-mer frequency, TF over GST control)"
same,binding signal,ELF1,"1.29 fold enrichment (6-mer frequency, TF over GST control)"
same,binding signal,EHF,"1.2 fold enrichment (6-mer frequency, TF over GST control)"
same,binding signal,SPI1,"1.23 fold enrichment (6-mer frequency, TF over GST control)"
same,binding signal,SPIB,"1.22 fold enrichment (6-mer frequency, TF over GST control)"
same,binding signal,ELK3,"1.14 fold enrichment (6-mer frequency, TF over GST control)"
same,binding signal,FEV,"1.27 fold enrichment (6-mer frequency, TF over GST control)"
same,binding signal,ETV5,"1.2 fold enrichment (6-mer frequency, TF over GST control)"
same,binding signal,HSF1,"1.05 fold enrichment (6-mer frequency, TF over GST control)"
same,binding signal,SPIC,"1.3 fold enrichment (6-mer frequency, TF over GST control)"
same,binding signal,ELF4,"1.2 fold enrichment (6-mer frequency, TF over GST control)"
same,binding signal,ELK4,"1.2 fold enrichment (6-mer frequency, TF over GST control)"
same,binding signal,ETV2,"1.04 fold enrichment (6-mer frequency, TF over GST control)"
same,binding signal,ELF3,"1.12 fold enrichment (6-mer frequency, TF over GST control)"
same,binding signal,ETV1,"1.25 fold enrichment (6-mer frequency, TF over GST control)"
